FLuc modulator – counter-screen for miR-21 project: firefly luciferase inhibitors or activators; 360,000 tested, 6.9% active; AID 588342; Potency, µM (doses to about 57.5 µM), for the others: top-dose activity change, negative = inhibition, hits mostly inhibitors; purified FLuc, Km substrates, luminescence inhibition; P08659;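 also: plate controls were vehicle for no effect and reference inhibitor for full effect; nearly all actives have a fitted effect of over 55% in size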
Target sequence (P08659 whole entry, looked up): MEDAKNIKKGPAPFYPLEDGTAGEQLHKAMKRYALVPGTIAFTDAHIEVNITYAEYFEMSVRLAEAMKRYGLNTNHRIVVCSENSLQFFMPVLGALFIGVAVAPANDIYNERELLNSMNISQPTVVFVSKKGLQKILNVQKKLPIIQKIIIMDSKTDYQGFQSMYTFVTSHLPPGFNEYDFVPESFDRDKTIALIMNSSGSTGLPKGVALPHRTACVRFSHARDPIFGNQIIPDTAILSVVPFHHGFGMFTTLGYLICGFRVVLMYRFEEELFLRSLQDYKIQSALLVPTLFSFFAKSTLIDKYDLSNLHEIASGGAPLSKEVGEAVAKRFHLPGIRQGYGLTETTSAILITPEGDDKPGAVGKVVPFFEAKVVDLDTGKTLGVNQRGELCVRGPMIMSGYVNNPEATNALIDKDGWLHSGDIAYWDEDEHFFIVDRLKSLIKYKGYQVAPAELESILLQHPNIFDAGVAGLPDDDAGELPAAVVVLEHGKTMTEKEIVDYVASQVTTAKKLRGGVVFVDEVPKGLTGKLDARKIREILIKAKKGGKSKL
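Biochemical qHTS of compounds, final roughly 60 µM downward over six points, against 10 nM purified firefly luciferase using Km concentrations of substrates (10 uM D-luciferin, 10 uM ATP) in Tris acetate pH 7.5 buffer; luminescence output.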
Luc counter – counter-screen: inhibitors of Kinase-Glo firefly luciferase. Q27757. Kinase-Glo luciferase, ATP luminescence, 8 min. Potency, µM (doses to about 38.3 µM), for inactives: at the highest dose activity change, negative = inhibition, usual class: inhibitors. 200,000 tested, 0.28% active. AID 1379; also: % is scaled to controls: 0 for no effect and ±100 for the full control effect; nearly all actives have a fitted effect of over 60% in size
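Recombinant Kinase-Glo luciferase, 10 uM ATP (linear range), luciferin; imidazole pH 7.2 / KCl / MgCl2 / Tween / BSA buffer; 8 min RT; luminescence.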
SMN2 splice enh – increases expression of the SMN2 splice variant; HEK293 SMN2-luciferase splicing reporter, luminescence, 30-36 h; Potency, µM (doses to about 46.1 µM), without a hit: top-dose activity change, positive = activation, hits mostly activators; 210,000 tested, 2.8% active; also: % of control where 0% means no effect; nearly all actives have a fitted effect of over 55% in size
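qHTS luciferase splicing reporter: luminescence rises when SMN2 exon 7 is included in transfected HEK293 cells. Compound exposure lasted 30-36 h at 37C, with 4.5 mM final sodium butyrate as control, followed by a ONE-Glo read.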
NPC1 promoter act – activates the NPC1 promoter; Huh7 NPC1 promoter luciferase reporter, 24 h; Potency, µM (top dose mostly 9.22 µM), without a hit: top-dose activation, usual class: activators; 320,000 tested, 2.4% active; AID 485313; also: % of control where 0% means no effect; nearly all actives have a fitted effect of over 60% in size
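Compounds in DMSO were transferred onto Huh7 NPC1-luciferase reporter cells pre-incubated 2 h; after 24 h at 37 °C, Amplite reagent was dispensed and luminescence recorded 10 min later.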
Rab9 prom act – activates the Rab9 promoter. 320,000 tested, 2.8% active. Huh7 Rab9 promoter-luciferase reporter, luminescence, 24 h. AID 485297. Potency, µM (top dose mostly 9.22 µM), inactives show top-dose activation, negative = inhibition, most hits filed as activators; also: % of control where 0% means no effect; nearly all actives have a fitted effect of over 60% in size
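Rab9 promoter-driven luciferase in stably transfected Huh7 cells; 1500 cells/well rested 2 h, exposed to compound in DMSO for 24 h at 37 °C, 5% CO2. Luminescence read 10 min after adding luciferase reagent at ambient temperature.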
ELG1 genotox – genotoxicity induction in ELG1-luciferase HEK293T cells; HEK293T ELG1-luciferase reporter, luminescence, 16 h; Potency, µM (series often up to 46 µM), inactives show top-dose activity change, positive = activation, most hits filed as activators; 330,000 tested, 1.3% active; AID 504466; also: % of control where 0% means no effect; nearly all actives have a fitted effect of over 60% in size
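HEK293T cells expressing luciferase-tagged ELG1 were exposed to compound or DMSO vehicle for 16 hr at 37 °C and 5% CO2. Luciferase activity was then measured with ONE-Glo after 30 min at room temperature.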
Active calls of the source: *; ? = inconclusive; . = no result given; [ ] = dose if it differs, or a comment. Compounds with a hit are over-represented: about 7.4% of the library has one in this group of screens. Calls follow the shape of the dose curve; as a rule, active = well fitted curve in the direction sought with a large enough effect; inconclusive = small, poorly fitted or top-dose-only effect, or another doubt; inactive = no such curve, though single readings can be large; an effect the other way counts as inactive or inconclusive. Potency is read from the fitted curve at half-maximal effect.

SMILES	FLuc modulator	Luc counter	SMN2 splice enh	NPC1 promoter act	Rab9 prom act	ELG1 genotox
Nc1cc(Cl)nc(N/N=C/c2c(O)ccc3ccccc23)n1	2.7µM*	-3%	?	?	2.5µM*	?
O=C(CSc1nncn2c1cc1occc12)Nc1ccccc1C(F)(F)F	-6%	.	.	.	.	.
COCCNc1oc(-c2ccc(C)cc2)nc1C#N	12µM*	-3%	10µM*	?	3.5µM*	5.6µM*
Oc1ccc(C=Nc2cccc3ncccc23)c(O)c1	2%	2%	24%	-2%	-8%	-7%
S=c1[nH]c2cc3ccccc3cc2[nH]1	4.8µM*	.	.	14%	3%	?
Cc1cc(C(=O)CN2C(=O)c3ccccc3S2(=O)=O)c(C)n1C(C)C	.	.	.	-3%	?	2%
COc1cc(NC(=O)c2csc3c2CCCC3)ncn1	3.4µM*	-4%	13µM*	3.5µM*	3.5µM*	4.1µM*
O=C(NCCN1CCCCC1)c1ccc(Cn2c(SCc3ccc(F)cc3)nc3cccnc32)cc1	8.5µM*	.	-7%	.	.	.
O=C(c1cc2cc(Cl)ccc2o1)N1CCCCCC1	2%	.	.	?	4µM*	13%
CCCCC(=O)N/C(N)=N/c1nc2ccccc2o1	3µM*	.	.	1.3µM*	1.8µM*	?
Cc1cccc(NC(=O)CSc2nnc3[nH]c(=O)cc(-c4ccccc4)n23)c1C	3µM*	.	.	.	.	.
CC(=O)Nc1cccc(C(=O)/C=C/c2ccco2)c1	19µM*	-4%	2%	?	21%	7%
COc1ccc(CC(=O)c2ccc(O)cc2O)cc1	?	-4%	-83%	?	?	?
CCc1ccccc1NC(=O)CN1C(=O)CCc2cc(S(=O)(=O)N3CCCCC3)ccc21	-4%	.	.	.	.	.
Cc1ccccc1-c1cc(-c2ccccc2O)n[nH]1	?	1%	25µM*	28%	3.2µM*	?
CCCCC(=O)N1CCN(c2nc3ccc(OCC)cc3s2)CC1	13µM*	.	.	0%	4%	-7%
Cc1cc(OCc2cc(C(=O)N(C)C(C)c3ccccn3)no2)cc(C)c1Cl (configuration not stated)	19µM*	.	.	?	?	?
COc1cc(C(=O)Nc2cccc(-c3nc4cc(C)ccc4o3)c2)cc(OC)c1OC	1.7µM*	-1%	-10%	18%	20%	-4%
Cc1oc2c(C)c3oc(=O)c(CC(=O)N4CCCCC4)c(C)c3cc2c1C	-12%	.	0%	.	.	.
COc1ccc2c(c1)C(c1ccccc1C)CC(=O)O2 (configuration not stated)	.	-11%[39.9 µM]	.	.	.	.
CCOCC(=O)N1CCc2ccccc21	1%	0%	25%	-3%	3%	-6%
C/C(=N\NC(=O)c1c(Br)c(C)nn1C)c1cccc(NC(=O)C2CCC2)c1	19µM*	-2%	6%	0%	-1%	0%
Cc1ccc(C(=O)Nc2ccc(NC(=O)c3cccs3)cc2)cc1C	-7%	.	-4%	.	.	.
O=C1/C(=C/c2ccco2)SC(=S)N1CC1CCCO1 (configuration not stated)	17µM*	.	.	-2%	21%	7%
CC(C)C(=O)Nc1nc(-c2ccc3c(c2)CCN3C(=O)C2CC2)cs1	15µM*	.	.	?	?	4%
SMILES	FLuc modulator	Luc counter	SMN2 splice enh	NPC1 promoter act	Rab9 prom act	ELG1 genotox
Nc1nnc(CC(=O)N/N=C/c2ccccc2OCc2ccccc2F)s1	1%	.	.	1%	0%	-2%
O=C(Cc1ccccc1F)Nc1ccc(SC(F)F)cc1	5.4µM*	-1%	13µM*	4µM*	1.6µM*	?
COc1cccc(Cn2c(=O)n(CCc3ccccc3)c(=O)c3c2c2cc(OC)ccc2n3C)c1	-2%	.	.	.	.	.
Cc1ccc(NC(=O)c2cc3c(s2)CCC3)cc1S(=O)(=O)N1CCOCC1	13µM*	-2%	-36%	4%	-4%	-15%
Cc1csc2nc(COc3ccc(NC(=O)COc4ccc(F)cc4)cc3)cc(=O)n12	-6%	.	-12%	.	.	.
Cc1ccc(C)c(-c2nnc(NC(=O)CCS(=O)(=O)c3ccccc3)o2)c1	2%	.	.	1%	-2%	-1%
Cc1ccc(C(=O)Nc2nc3ccc(S(C)(=O)=O)cc3s2)s1	2.4µM*	-6%	11µM*	1.8µM*	1.4µM*	16µM*
CC(=O)c1ccc(NC(=O)c2ccc3nc(C)sc3c2)cc1	?	.	.	2µM*	2.8µM*	?
CC12CC[C@@H]3c4ccc(OP(=O)(O)O)cc4CCC3C1CCC2=O (some centres not stated)	.	-3%[7.66 µM]	12%[9.22 µM]	.	.	.
Cc1ccc(N(CC(=O)N2CCN(c3cc(C)ccc3C)CC2)S(=O)(=O)c2c(C)nn(C)c2C)cc1	-8%	.	-17%	.	.	.
O=C(NCCc1ccccc1)c1ccc(Cn2c(SCc3ccccc3)nc3cccnc32)cc1	6µM*	.	.	.	.	.
CN(C)c1ccc(NC(=S)NCC2CCCO2)cc1 (configuration not stated)	?	-3%	13µM*	17%	23%	?
CC(C)(C)C(=O)Cn1ncc(N2CCCC2)c(Br)c1=O	?	4%	24%	?	4µM*	?
N#C/C(=C\c1ccccn1)c1ccccn1	?	.	.	29%	?	5%
COc1ccc(NC(=O)Nc2ccccc2SC)c(OC)c1	-4%	1%	5%	6%	-2%	10%
Cn1ccnc1SCC(=O)Nc1cccc(C(F)(F)F)c1	2%[2.3 µM]	1%	-8%	12%	14%	9%
CCN(c1ccccc1)c1nnc(NC(=O)Nc2cccc(Br)c2)s1	4%	.	.	.	.	.
O=C(O)CSCC(=O)Nc1ccc(C2CCCCC2)cc1	12µM*	4%	-25%	.	.	.
O=C(COC(=O)COc1ccccc1[N+](=O)[O-])NCc1ccc2c(c1)OCO2	.	.	.	.	.	-1%
COc1ccc2c(c1)c(CC(=O)NCc1ccc3c(c1)OCO3)c(C)n2C(=O)c1ccc(Cl)cc1	.	-1%	7%	.	.	.
COc1ccc(NC(=O)c2coc(=O)c3ccccc23)cc1OC	4%	.	?	.	.	.
COc1ccc(NCC(=O)N/N=C/c2ccc3c(c2)OCCO3)cc1	19µM*	0%	?	2%	-3%	-1%
Cc1cc2n(n1)C(c1ccc(N(C)C)cc1)Nc1ccccc1-2 (configuration not stated)	30µM*	1%	1%	-2%	-7%	16%
Nc1nc2ccccc2n1C(=O)c1ccco1	11µM*	?	13µM*	?	2.5µM*	?

From PubChem
